SMN2 splice enh: SMN2 splice variant enhancement; 210,000 tested, 2.8% active; HEK293 SMN2-luciferase splicing reporter, luminescence, 30-36 h; AID 1458; Potency, µM (highest dose often 46.1 µM), for inactives: at the top dose activity change, positive = activation, actives largely listed as activators; also: % of control where 0% means no effect; nearly all actives have a fitted effect of over 55% in size
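HEK293 cells carry an SMN2 minigene-luciferase reporter in which exon 7 inclusion puts luciferase in frame. Cells were seeded at 2000 cells/well, attached for 10-12 hours, then exposed to compounds for 30-36 hours at 37C before ONE-Glo luminescence.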
NPC1 promoter act: activators of NPC1 promoter; Huh7 NPC1 promoter luciferase reporter, 24 h; Potency, µM (titrated, usually from 9.22 µM), for the others: at the top dose activation, actives largely listed as activators; 320,000 tested, 2.4% active; AID 485313; also: % of control where 0% means no effect; nearly all actives have a fitted effect of over 60% in size
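Luminescence read-out of NPC1 promoter-driven luciferase in stably transfected Huh7 cells; compounds delivered in DMSO and left 24 h at 37C, 5% CO2, qHTS titration format.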
FLuc counter: firefly luciferase modulation, counter-screen for miR-21 project; 360,000 tested, 6.9% active; Potency, µM (highest dose often 57.5 µM), inactives show at the top dose activity change, negative = inhibition, usual class: inhibitors; purified FLuc, Km substrates, luminescence inhibition; P08659; AID 588342;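 also: plate controls were vehicle for no effect and reference inhibitor for full effect; nearly all actives have a fitted effect of over 55% in size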
Target sequence (P08659 whole entry, looked up): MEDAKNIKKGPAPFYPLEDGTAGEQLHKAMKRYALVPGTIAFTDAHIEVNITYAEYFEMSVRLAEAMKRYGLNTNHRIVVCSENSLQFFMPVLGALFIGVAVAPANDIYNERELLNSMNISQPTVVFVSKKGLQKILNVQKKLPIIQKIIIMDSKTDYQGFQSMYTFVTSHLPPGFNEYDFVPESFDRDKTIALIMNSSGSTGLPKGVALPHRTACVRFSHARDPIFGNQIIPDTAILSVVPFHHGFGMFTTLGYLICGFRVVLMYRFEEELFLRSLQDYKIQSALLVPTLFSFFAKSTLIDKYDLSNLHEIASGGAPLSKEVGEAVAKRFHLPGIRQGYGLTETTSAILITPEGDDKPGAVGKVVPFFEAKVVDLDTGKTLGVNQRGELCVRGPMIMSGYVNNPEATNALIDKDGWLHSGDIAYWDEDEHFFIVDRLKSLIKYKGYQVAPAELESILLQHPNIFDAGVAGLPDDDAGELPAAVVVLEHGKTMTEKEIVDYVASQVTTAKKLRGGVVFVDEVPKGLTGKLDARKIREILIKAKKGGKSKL
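Purified P. pyralis luciferase, 10 nM final, with Km-level 10 uM D-luciferin and 10 uM ATP in 50 mM Tris acetate pH 7.5, 10 mM Mg acetate, 0.01% Tween-20, 0.05% BSA; 6-point qHTS titration about 60 µM downward; luminescence read.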
ELG1 genotox: induces genotoxicity in HEK293T cells with luciferase-tagged ELG1 | HEK293T ELG1-luciferase reporter, luminescence, 16 h | Potency, µM (doses to about 46 µM), inactives show at the top dose activity change, positive = activation, usual class: activators | 330,000 tested, 1.3% active | AID 504466; also: % of control where 0% means no effect; nearly all actives have a fitted effect of over 60% in size
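Step 1: seed 2,000 HEK293T ELG1-luciferase cells per well. Step 2: add compound or DMSO, incubate 16 hr at 37 °C. Step 3: ONE-Glo, 30 min at room temperature, read luminescence.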
Rab9 promoter act: Rab9 promoter activation. Huh7 Rab9 promoter-luciferase reporter, luminescence, 24 h. Potency, µM (titrated, usually from 9.22 µM), inactives show at the top dose activation, negative = inhibition, usual class: activators. 320,000 tested, 2.8% active. AID 485297; also: % of control where 0% means no effect; nearly all actives have a fitted effect of over 60% in size
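Luciferase signal after 10 min detection reagent at ambient indicates Rab9 promoter upregulation; stably transfected Huh7 cells were treated 24 h with compound in DMSO at 37 °C, 5% CO2.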
KinaseGlo FLuc: counter-screen: inhibitors of Kinase-Glo firefly luciferase; Kinase-Glo luciferase, ATP luminescence, 8 min; Potency, µM (series often up to 38.3 µM), for the others: top-dose activity change, negative = inhibition, actives largely listed as inhibitors; 200,000 tested, 0.28% active; AID 1379; also: % is scaled to controls: 0 for no effect and ±100 for the full control effect; nearly all actives have a fitted effect of over 60% in size
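Inhibition of Kinase-Glo luciferase light generation was assessed at 10 uM ATP in pH 7.2 imidazole buffer, with luminescence measured after eight minutes at ambient temperature.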
Numbers without * were called inactive; ? = inconclusive; / = not tested or not shown; [ ] = another dose, or the depositor's remark. Shown are actives, neighbours in structure and some others; about 7.3% of the full set was active somewhere. Calls follow the shape of the dose curve; as a rule, active = well fitted curve in the direction sought with a large enough effect; inconclusive = small, poorly fitted or top-dose-only effect, or another doubt; inactive = no such curve, though single readings can be large; an effect the other way counts as inactive or inconclusive. Potency is read from the fitted curve at half-maximal effect.

SMILES | SMN2 splice enh | NPC1 promoter act | FLuc counter | ELG1 genotox | Rab9 promoter act | KinaseGlo FLuc
O=C(O)CSc1nnc(NC(=O)c2ccc3c(c2)OCO3)s1 | -28.1% | -3.6% | 1.9µM* | -12.2% | -3.4% | -8.2%
Cc1ccccc1OCC(=O)N/N=C/c1ccc2c(c1)OCCO2 | 12.3% | 1.2% | 26.9µM* | 3.6% | -0.7% | -2.5%
O=C(O)c1cc(OCc2ccccc2)cc(OCc2ccccc2)c1 | / | -0.9% | 1.2% | -5.5% | -8.0% | /
C=CCn1c(C)cc(C(=O)CSc2nnc(C3CC3)n2C2CC2)c1C | / | 16.9% | 3.01µM* | 11.5% | 14.8% | /
CCc1ccc(-c2cc(C(=O)N/N=C/c3ccco3)[nH]n2)cc1 | 0.5% | 12.7% | ? | -6.7% | 0.6% | -5.4%
O=C(CSc1ccc(-c2ccccc2)nn1)c1cccs1 | 17.8µM* | ? | ? | ? | ? | -4.9%
O=C(NCc1ccccc1)C1Cc2ccccc2CN1C(=O)c1ccco1 (stereo unspecified) | 1.5% | -12.7% | 2.5% | -5.4% | 0.9% | 0.6%
O=C(NCCc1cccs1)c1ccc(Cn2c(SCc3ccccc3)nc3cccnc32)cc1 | / | / | 2.69µM* | / | / | /
CC(C)[C@@H](CO)NC(=O)c1ccc2c3n(nc2c1)-c1ccc(Cl)cc1CO3 | / | 1.41µM* | 8.49µM* | ? | 1.12µM* | /
COc1ccc2c(=O)c(-c3ccc4c(c3)OCO4)coc2c1 | 11.2µM* | 0.355µM* | 0.675µM* | 2.91µM* | 0.398µM* | ?
O=[N+]([O-])c1cc(N=Nc2ccc3ccccc3c2)ccc1O | / | 2.24µM* | 3.38µM* | ? | 2µM* | /
CCn1c(C)nc2cc(-c3nc4n(n3)Cc3ccccc3-4)ccc21 | -64.7% | -47.7% | 0.0239µM* | -18.5% | -43.5% | 2.24µM*
COc1cc(C(=O)Oc2cccc(/C=N/NC(=O)c3cccnc3)c2)cc(OC)c1OC | / | -11.0% | ? | -21.4% | -2.3% | /
COc1ccc(CCN(C)C(=O)c2cc(-c3ccccc3)nc3ccc(C)cc23)cc1OC | / | ? | 2.39µM* | ? | 3.4% | /
O=c1sc2ccccc2n1COc1ccccc1 | -17.1% | 14.8% | -2.3% | 6.5% | -7.1% | -0.2%
Cc1ccc2[nH]cc(C(=O)NCc3cccs3)c(=O)c2c1 | -24.3% | -6.7% | -13.1% | -3.0% | -1.7% | 1.4%
CC1=Nn2c(nc3sc4c(c3c2=O)CCCC4)SC1 | 10µM* | 25.1% | 21.3µM* | ? | ? | -26.4%
CN(C)c1cc[n+](/C(C(=S)Nc2ccc(SC(F)F)cc2)=C(/[O-])c2ccccc2)cc1 | -17.0% | -5.6% | 0.7% | 5.0% | 0.7% | 2.2%
C[C@H](NC(=O)c1cc2c(cn1)[nH]c1ccccc12)C(=O)O | / | 1.7% | ? | 0.8% | 3.7% | /
CCN(CC)S(=O)(=O)c1csc(C(=O)OCC(=O)c2ccccc2)c1 | 0.3% | -5.2% | -19.2% | 0.0% | -2.7% | 1.2%
COc1ccc(-c2cc(C(=O)Nc3cccnc3)c3ccccc3n2)cc1OC | / | 0.0% | 10.7µM* | -18.0% | -0.1% | /
COc1ccc(OCc2cc(C(=O)N3CCN(CC4CC4)CC3)no2)c(Cl)c1 | / | ? | ? | 4.6%[9.26 µM] | ? | /
COc1cccc(C(=O)Nc2ccccc2-c2nc(-c3ccc(C)cc3)no2)c1 | / | / | 1.2% | / | / | /
O=C(CCCCCn1c(=S)[nH]c2ccc(N3CCOCC3)cc2c1=O)NCCc1ccccc1 | -13.4%[1.84 µM] | 0.7% | -1.1% | ? | 7.6% | -2.6%
CN1/C(=C\C(=O)COC(=O)CN2C(=O)C3CC=CCC3C2=O)C(C)(C)c2ccccc21 (stereo unspecified) | -0.8% | -1.3% | -2.7% | -8.9% | -3.1% | -4.5%
Cc1ccccc1NC(=O)c1onc2c1CCCC2 | ? | 4.47µM* | 6.01µM* | ? | 2.51µM* | ?
CCOc1ccc(NC(=O)NCc2cccnc2)cc1 | / | -7.6% | -0.5% | 3.0% | 2.8% | 7.4%
